Rows were chosen to be rich in hits. Some 5.9% of all compounds tested hit in one or more screens of this group.
GLP-1R inv ag – GLP-1 receptor (human) inverse agonism | HEK293 GLP-1R CRE-luciferase, luminescence, 24 h; GLP-1R form is constitutively active | Potency, µM (highest dose often 38.3 µM), usual class: inhibitors | hit rate 1.6% among 410,000; note: nearly all actives have a fitted effect of over 55% in size
Target sequence (P43220 whole entry, looked up): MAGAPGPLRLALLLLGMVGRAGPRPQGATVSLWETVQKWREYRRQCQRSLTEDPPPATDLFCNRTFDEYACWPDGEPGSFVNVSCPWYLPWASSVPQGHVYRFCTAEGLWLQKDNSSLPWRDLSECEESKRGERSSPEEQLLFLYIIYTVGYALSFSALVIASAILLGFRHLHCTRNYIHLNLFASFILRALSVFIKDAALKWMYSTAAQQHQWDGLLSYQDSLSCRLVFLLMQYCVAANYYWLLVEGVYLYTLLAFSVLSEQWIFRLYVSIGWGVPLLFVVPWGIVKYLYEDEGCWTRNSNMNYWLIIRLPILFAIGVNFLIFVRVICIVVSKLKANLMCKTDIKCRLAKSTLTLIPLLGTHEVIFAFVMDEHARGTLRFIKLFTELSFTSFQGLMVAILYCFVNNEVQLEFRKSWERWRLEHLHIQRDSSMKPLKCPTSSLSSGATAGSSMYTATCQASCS
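Using stably transfected HEK293 (constitutively active GLP-1R, cAMP-luciferase reporter), compounds were incubated 24 hr and luciferase measured by luminescence.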
HEK293 tox – cytotoxicity counter-screen for GLP-1 receptor inverse agonists. HEK293 cAMP-luciferase reporter cells, luminescence, 24 h. Potency, µM (doses to about 38.3 µM), actives largely listed as inhibitors. hit rate 0.13% among 410,000;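 note: loss of luciferase light is scored as toxicity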
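A 23 nL compound transfer followed 12 hours of cell culture at 37 deg C; exposure then lasted 24 hr. Luciferase assay detection reagent was dispensed and plates read for luminescence after a 12 min room-temperature wait.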
GLP1R ag – GLP-1 receptor (human) agonism; Potency, µM (series often up to 45.6 µM), usual class: activators; hit rate 0.007% among 380,000; HEK293 GLP-1R CRE-luciferase, luminescence, 4-6 h; cells express a hypersensitive GLP-1R form; P43220; AID 624172
RORg inh – ROR gamma (mouse) transcription inhibition; P51450; hit rate 5.4% among 310,000; Drosophila S2 Gal4-RORgamma UAS-luciferase reporter, 20 h; Potency, µM (titrated, usually from 53.6 µM), hits mostly inhibitors; note: nearly all actives have a fitted effect of over 60% in size
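Read-out: Photinus luciferase luminescence; inhibitors lower reporter signal. Insect Schneider cells with Gal4-ROR gamma fusion under metallothionein promoter, UAS reporter; 700 uM final copper sulfate induction, 20 hr, ambient temperature.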
Gal4-VP16 FLuc – Gal4-VP16 reporter inhibition counter-screen | Drosophila S2 Gal4-VP16 UAS-luciferase, luminescence, 20 h | Potency, µM (doses to about 53.6 µM), hits mostly inhibitors | hit rate 3.5% among 310,000 | AID 2546;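 note: Gal4-VP16 expression switched on by copper sulfate through the metallothionein promoter; nearly all actives have a fitted effect of over 50% in size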
Of the large screens only hits and unclear results are named; the others gave an inactive call. Calls come from the whole dose curve; as a rule, active = well fitted curve in the direction sought with a large enough effect; inconclusive = small, poorly fitted or top-dose-only effect, or another doubt; inactive = no such curve, though single readings can be large; an effect the other way counts as inactive or inconclusive.

CN(C)CCNC(C(=O)Nc1cc(Cl)cc(Cl)c1)c1ccccc1 (stereo not drawn)	GLP-1R inv ag inconclusive
CCc1ccccc1NC(=O)Cn1c(=O)n(CCCS(=O)(=O)C2CCCCC2)c(=O)c2ccccc21	none (no result: RORg inh, Gal4-VP16 FLuc)
CC(C)c1nc2cc(Cl)ccc2n(Cc2ccccc2)c1=O	GLP-1R inv ag 7.9µM
Cc1cccc(Nc2nnc(SCC(=O)NC3CCCc4ccccc43)s2)c1C (stereo not drawn)	GLP-1R inv ag 8.9µM
Cn1c(-c2ccco2)n[nH]c1=S	HEK293 tox inconclusive, RORg inh inconclusive
FC(F)(F)c1ccc(-c2noc(-c3ccccc3)c2I)cc1	none (no result: GLP-1R inv ag, HEK293 tox, GLP1R ag)
Cc1ccc(CCNS(=O)(=O)c2c(C)nc3sc(C)c(C)n3c2=O)cc1	none (no result: GLP1R ag, RORg inh, Gal4-VP16 FLuc)
O=C(COc1ccccc1)Nc1cc(C(F)(F)F)ccc1N1CCCC1	GLP-1R inv ag 13µM
CCOC(=O)N1CCN(CC(=O)Nc2c(C(=O)OC)[nH]c3ccc(Cl)cc23)CC1	GLP-1R inv ag inconclusive, RORg inh inconclusive, Gal4-VP16 FLuc 7.9µM
Clc1nnc(NN=C2CCCC2)c2ccccc12	RORg inh 8.9µM, Gal4-VP16 FLuc inconclusive
CCOc1cc(/C=N/NC(=O)c2cccnc2)ccc1O	none
COc1ccc(-c2cn3c(n2)sc2cc(C(=O)NCCc4ccc(OC)cc4OC)ccc23)cc1	none (no result: GLP1R ag, RORg inh, Gal4-VP16 FLuc)
COc1ccc(-c2nc3cnc(Oc4cccc(Cl)c4)nc3n(CCC#N)c2=O)cc1	none (no result: GLP-1R inv ag, HEK293 tox, GLP1R ag)
Cc1cc(C(=O)COC(=O)c2ccccc2Br)c(C)n1CC1CCCO1 (stereo not drawn)	GLP-1R inv ag inconclusive, RORg inh 14µM, Gal4-VP16 FLuc 8.9µM
COC(=O)c1[nH]c2ccc(C)cc2c1NC(=O)CN1CCN(c2ccc(F)cc2)CC1	GLP-1R inv ag 4µM, Gal4-VP16 FLuc 13µM
O=C1C2=C(C(=O)c3ccccc31)C1O[C@](c3ccsc3)(Cc3ccccc31)O2	none (no result: GLP-1R inv ag, HEK293 tox, GLP1R ag)
CCCCC(O)(c1ccc(CC)cc1)C(CN1CCOCC1)c1ccccc1 (stereo not drawn)	GLP-1R inv ag inconclusive, HEK293 tox inconclusive
CC(C(O)c1ccccc1)N(C)CCOC(c1ccccc1)c1ccccc1 (stereo not drawn)	none (no result: GLP-1R inv ag, HEK293 tox, RORg inh, Gal4-VP16 FLuc)
CC1=C/C(=N\OS(=O)(=O)c2ccccc2)C(C(C)C)=CC1=O	GLP-1R inv ag inconclusive, HEK293 tox inconclusive, RORg inh 2.8µM, Gal4-VP16 FLuc 0.79µM
CCn1c(-c2c(Cl)c(C)nn2C)n[nH]c1=S	RORg inh inconclusive
COc1ccc(C(=O)CCN2CCCCCC2)cc1	RORg inh 3.2µM, Gal4-VP16 FLuc 5µM
NCCCC[C@H](N)C(=O)N[C@@H](CCCN=C(N)N)C(=O)N1CCC[C@H]1C(=O)N1CCC[C@H]1C(=O)NCC(=O)N[C@@H](Cc1ccccc1)C(=O)N[C@@H](CO)C(=O)N1CCC[C@H]1C(=O)N[C@@H](Cc1ccccc1)C(=O)O	none (no result: GLP-1R inv ag, HEK293 tox, GLP1R ag)
CCC(=O)NC(c1cccs1)c1cc([N+](=O)[O-])c2cccnc2c1O (stereo not drawn)	HEK293 tox inconclusive, RORg inh 3.2µM, Gal4-VP16 FLuc 5µM
COC(=O)Cn1c(CCS(=O)(=O)c2ccc(Cl)cc2)nc2ccccc21	RORg inh 3.55µM
COc1ccc(C(=O)Nn2c(SCC(=O)N3CCC(C)CC3)nc3ccccc3c2=O)cc1	GLP-1R inv ag inconclusive, HEK293 tox inconclusive, RORg inh 10µM, Gal4-VP16 FLuc 10µM
Oc1ccc(Cl)cc1C1=NNC(c2ccc(Cl)cc2)C1 (stereo not drawn)	GLP-1R inv ag inconclusive, RORg inh 8.9µM, Gal4-VP16 FLuc 16µM
Cc1cc(C(=O)NC2CCCc3c2cnn3-c2cccc(C)c2C)no1 (stereo not drawn)	GLP-1R inv ag inconclusive, RORg inh inconclusive, Gal4-VP16 FLuc inconclusive
Cc1cc(N2CCN(C)CC2)nc2ccc(NC(=O)Nc3cccc(Cl)c3)cc12	GLP-1R inv ag 10µM, HEK293 tox inconclusive (no result: GLP1R ag, RORg inh, Gal4-VP16 FLuc)
Cc1cc2ccccc2n2c(SCC(=O)N3CCc4ccccc4C3)nnc12	RORg inh inconclusive, Gal4-VP16 FLuc 18µM
Cc1cc(C)nc(N/N=C/c2cc(Br)ccc2O)n1	GLP-1R inv ag inconclusive, RORg inh 3.2µM, Gal4-VP16 FLuc 18µM
O=C(N/N=C/c1cn(-c2ccccc2)nc1-c1cccs1)c1ccc(Cl)cc1	GLP-1R inv ag 6.3µM, RORg inh 2.5µM, Gal4-VP16 FLuc 5µM
CCN(c1ccccc1)S(=O)(=O)c1ccc(C(=O)Nc2nnc(CSC)o2)cc1	GLP-1R inv ag inconclusive, RORg inh 0.35µM, Gal4-VP16 FLuc 0.89µM
O=C(Cn1nc2c(cc1=O)CCCC2)Nc1ccccc1C(F)(F)F	none (no result: GLP1R ag, RORg inh, Gal4-VP16 FLuc)
Cc1ccc(C(=O)NNC(=S)NC(=O)c2ccccc2)cc1	GLP-1R inv ag inconclusive (no result: RORg inh, Gal4-VP16 FLuc)
O=C(O)CCn1cc(/C=C/C(=O)c2ccc(Cl)cc2)c(-c2ccc(Br)cc2)n1	GLP-1R inv ag inconclusive, HEK293 tox inconclusive, RORg inh 7.1µM, Gal4-VP16 FLuc inconclusive
Cc1cc(NC(=O)Cc2ccccc2)c2ccccc2n1	RORg inh inconclusive, Gal4-VP16 FLuc 3.2µM
COC(=O)c1ccccc1NC(=S)NC(=O)COc1ccc(C(C)C)cc1	RORg inh 11.2µM, Gal4-VP16 FLuc inconclusive
Brc1ccc2ncnc(NCc3ccccc3)c2c1	GLP-1R inv ag 1.4µM, RORg inh inconclusive, Gal4-VP16 FLuc inconclusive
O=C(NNc1nc2ccc(F)cc2s1)c1cccc(F)c1	GLP-1R inv ag inconclusive, RORg inh 4µM, Gal4-VP16 FLuc inconclusive
CCOc1ccccc1NC(=S)NC(=O)CCCOc1ccc(Cl)cc1Cl	HEK293 tox inconclusive, RORg inh 5.01µM, Gal4-VP16 FLuc 22.4µM
COc1cc(N2C(=O)C=CC2=O)ccc1N1C(=O)C=CC1=O	GLP-1R inv ag inconclusive, HEK293 tox inconclusive (no result: RORg inh, Gal4-VP16 FLuc)
Cc1ccc2nc3c(cc(C(=O)NCc4ccco4)c(=N)n3C(C)C)c(=O)n2c1	none (no result: GLP1R ag, RORg inh, Gal4-VP16 FLuc)
CCCn1c(-c2ccc(F)cc2)nc2c(NCCCN3CCCCC3C)nc(C)nc21 (stereo not drawn)	none (no result: GLP-1R inv ag, HEK293 tox, GLP1R ag)
Cc1cc(C)c(NC(=O)C(C)n2nc(C)c3sc4ccccc4c3c2=O)c(C)c1 (stereo not drawn)	none (no result: GLP1R ag, RORg inh, Gal4-VP16 FLuc)
CCOc1cc(C2C(C#N)=C(N)OC(C)=C2C(C)=O)cc(Br)c1O (stereo not drawn)	none
COc1cc(-c2nc(-c3ccccn3)no2)cc(OC)c1OC	RORg inh inconclusive
O=C(NNc1nc2c(F)cccc2s1)c1ccccc1	RORg inh inconclusive, Gal4-VP16 FLuc inconclusive
CN1C(=S)SC(C)(NO)C1(C)C (stereo not drawn)	RORg inh 16µM, Gal4-VP16 FLuc inconclusive
c1ccc(-c2csc(Nc3cccnc3)n2)nc1	RORg inh inconclusive
Cc1ccc(C2CCN(C(=O)Nc3ccc(Cl)c(Cl)c3)C2)cc1 (stereo not drawn)	none (no result: GLP1R ag, RORg inh, Gal4-VP16 FLuc)
COc1ccc(C(O)(c2ccccc2OC)C(CN2CCOCC2)c2ccccc2)cc1 (stereo not drawn)	GLP-1R inv ag 10µM
COc1ccc(NC(=O)CSc2nc3nc(C)c(Cc4ccccc4)c(C)n3n2)cc1OC	none (no result: GLP1R ag, RORg inh, Gal4-VP16 FLuc)

Screening results (PubChem)
